Assay [1] concerns the target rat Gamma-Aminobutyric Acid Type B Receptor (GABBR), Gabbr1 (gene 81657) (UniProt Q9Z0U4). In words: NVS_GPCR_rGABBR: NovaScreen (NVS) G Protein-Coupled Receptor Assay for rat Gamma-Aminobutyric Acid Type B Receptor (GABBR) (AID 2283301). The method, boiled down:
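Radioligand displacement on rat cortical membranes, 1 h, filter-based scintillation counting. Primary screen at 25 uM in duplicate; compounds passing threshold re-tested in concentration-response up to 50 uM; loss of binding fitted against DMSO.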

Assay [2] has as its target rat Adrenergic Receptor, Beta (Adrb), Non-selective Binding, Adrb1 (gene 24925) (UniProt P18090). The assay can be described thus: NVS_GPCR_rAdrb_NonSelective: NovaScreen (NVS) G Protein-Coupled Receptor Assay for rat Adrenergic Receptor, Beta (Adrb), Non-selective Binding (AID 2283298). The method, boiled down:
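Non-selective beta-adrenergic radioligand binding in rat cortical membranes, 1 h incubation, filter-based scintillation read-out. Primary screen 25 uM in duplicate; hits retested in concentration-response up to 50 uM, DMSO baseline.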

The target in assay [3] is rat Histamine Receptor (H3), Hrh3 (gene 85268) (UniProt Q9QYN8). The assay can be described thus: NVS_GPCR_rH3: NovaScreen (NVS) G Protein-Coupled Receptor Assay for rat Histamine Receptor (H3) (AID 2283303). In a few lines: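 Rat forebrain membranes incubated 1 h with compound; radioligand displacement measured by filter-based scintillation counting. Single-concentration duplicates at 25 µM, then concentration-response up to 50 µM, relative to DMSO.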

Assay [4] addresses Adra2b (gene 24174) (UniProt P19328). In words: NVS_GPCR_rmAdra2B: NovaScreen (NVS) G Protein-Coupled Receptor Assay for hybird cells Adrenergic, Alpha 2B Receptor (Adra2B) (AID 2283306). The method, boiled down:
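Radioligand filter-binding assay on membrane proteins from neuroglioma/blastoma hybrid cells (rodent), 1 h after dosing; scintillation counting, loss of signal vs DMSO. Primary screen in duplicate at 25 uM, actives then run in concentration series.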

In assay [5] the target is rat Opioid Receptor, Non-selective Sodium (Na+) Binding, Oprm1 (gene 25601) (UniProt P33535). The assay can be described thus: NVS_GPCR_rOpiate_NonSelectiveNa: NovaScreen (NVS) G Protein-Coupled Receptor Assay for rat Opioid Receptor, Non-selective Sodium (Na+) Binding (AID 2283311). In a few lines:
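Rat forebrain membranes, radioligand displacement with filter scintillation counting, 1.5 h incubation. Screened in duplicate at 25 µM; hits then run in concentration-response up to 50 µM; loss of binding fitted versus DMSO.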

Assay [6] relates to rabbit Platelet Activating Factor Receptor (PAF), gene 100354046. The assay can be described thus: NVS_GPCR_rabPAF: NovaScreen (NVS) G Protein-Coupled Receptor Assay for rabbit Platelet Activating Factor Receptor (PAF) (AID 2283287). In a few lines: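 Rabbit platelet membrane preparation; radioligand displacement read by filter-based scintillation counting 1 h after dosing, loss of signal versus DMSO. Primary screen in duplicate at 25 uM, actives followed up in concentration series.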

Assay [7] deals with mouse Cholecystokinin, CCK2 Receptor (CCKB), Cckbr (gene 12426) (UniProt P56481). The assay can be described thus: NVS_GPCR_mCKKBCentral: NovaScreen (NVS) G Protein-Coupled Receptor Assay for mouse Cholecystokinin, CCK2 Receptor (CCKB) (AID 2283293). The method, boiled down: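 Radioligand displacement binding on mouse forebrain membranes, 2 h exposure, filter-based scintillation counting. Primary screen in duplicate at 25 uM; actives (e.g. ≥30% inhibition) retested in concentration-response up to 50 uM; loss of binding signal relative to DMSO.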
Chain of mouse Cholecystokinin, CCK2 Receptor (CCKB), Cckbr (gene 12426) (P56481 whole entry, looked up): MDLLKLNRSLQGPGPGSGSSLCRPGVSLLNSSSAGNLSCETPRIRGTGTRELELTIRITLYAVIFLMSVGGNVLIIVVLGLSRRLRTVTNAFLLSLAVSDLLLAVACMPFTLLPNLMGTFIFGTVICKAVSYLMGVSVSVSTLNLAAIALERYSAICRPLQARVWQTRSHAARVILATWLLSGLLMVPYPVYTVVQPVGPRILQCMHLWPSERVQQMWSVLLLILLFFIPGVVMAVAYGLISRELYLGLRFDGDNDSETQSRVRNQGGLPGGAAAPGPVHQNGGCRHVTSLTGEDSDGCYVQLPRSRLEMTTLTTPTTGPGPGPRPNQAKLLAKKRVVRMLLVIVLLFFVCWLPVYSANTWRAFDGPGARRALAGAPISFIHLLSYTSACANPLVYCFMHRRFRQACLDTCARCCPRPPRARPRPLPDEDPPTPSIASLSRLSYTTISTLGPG

In assay [8] the target is Metabotropic glutamate receptor 1 (Rattus norvegicus) (UniProt P23385). The assay can be described thus: NVS_GPCR_rmMGluR1: NovaScreen (NVS) G Protein-Coupled Receptor Assay for rat Glutamate Metabotropic Receptor 1 (MGluR1) (AID 2283305). The method, boiled down: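 Rat cerebellum membrane preparation, radioligand displacement binding read by filter-based scintillation counting 1 hour after dosing. Initial duplicate single-point screen at 25 uM, then concentration-response up to 50 uM; loss of signal versus DMSO baseline scored.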

Assay [9] deals with rat Neurokinin-1 Receptor (NK1), Tacr1 (gene 24807) (UniProt P14600). The assay can be described thus: NVS_GPCR_rNK1: NovaScreen (NVS) G Protein-Coupled Receptor Assay for rat Neurokinin-1 Receptor (NK1) (AID 2283309). The method, boiled down:
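Rat submaxillary gland membranes; radioligand displacement read by filter-based scintillation counting after 1 h. Primary screen in duplicate at 25 uM; actives retested in concentration series; loss of binding fitted versus DMSO.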

Assay [10] has as its target guinea pig Serotonin, 5-Hydroxytryptamine Receptor 4 (5HT4), HTR4 (gene 100135548) (UniProt O70528). The assay can be described thus: NVS_GPCR_g5HT4: NovaScreen (NVS) G Protein-Coupled Receptor Assay for guinea pig Serotonin, 5-Hydroxytryptamine Receptor 4 (5HT4) (AID 2283294). The method, boiled down:
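Guinea pig striatal membranes; radioligand competitive displacement, filtration and scintillation counting after 1 h. Primary screen in duplicate at 25 uM; actives then tested in concentration series; loss of binding signal fitted relative to DMSO.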

The subject of assay [11] is rat Adrenergic, Alpha 1B Receptor (Adra1B), gene 24173. In words: NVS_GPCR_rAdra1B: NovaScreen (NVS) G Protein-Coupled Receptor Assay for rat Adrenergic, Alpha 1B Receptor (Adra1B) (AID 2283297). In a few lines:
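Rat liver membranes, radioligand displacement with filter-based scintillation detection, 1 h incubation. Primary screen in duplicate at 25 uM; actives retested in concentration series; activity relative to DMSO.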

The test system of assay [12] is 5-hydroxytryptamine receptor 2C (pig). The assay can be described thus: NVS_GPCR_p5HT2C: NovaScreen (NVS) G Protein-Coupled Receptor Assay for pig Serotonin, 5-Hydroxytryptamine Receptor 2C (5HT2C) (AID 2283288). In a few lines: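 Pig choroid plexus membranes; radioligand competitive binding, filter-based scintillation counting, read 1 h after dosing. Primary screen in duplicate at 25 uM; actives then run as concentration series; loss of signal versus DMSO baseline.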

The target in assay [13] is rat Adrenergic, Alpha 1, Non-selective Receptor (Adra1), Adra1a (gene 29412) (UniProt P43140). In words: NVS_GPCR_rAdra1_NonSelective: NovaScreen (NVS) G Protein-Coupled Receptor Assay for rat Adrenergic, Alpha 1, Non-selective Receptor (Adra1) (AID 2283289). The method, boiled down:
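Rat forebrain membranes; radioligand displacement read by filter-based scintillation counting 1 h after dosing. Primary screen in duplicate at 25 uM; hits (e.g. ≥30% inhibition) rerun as concentration–response to 50 uM max. Fitted versus DMSO.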

The target in assay [14] is rat Serotonin, 5-Hydroxytryptamine Receptor (5HT), Non-Selective Binding, Htr1a (gene 24473) (UniProt P19327). The assay can be described thus: NVS_GPCR_r5HT_NonSelective: NovaScreen (NVS) G Protein-Coupled Receptor Assay for rat Serotonin, 5-Hydroxytryptamine Receptor (5HT), Non-Selective Binding (AID 2283295). The method, boiled down:
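Radioligand displacement on rat cortical membranes, 1 h incubation, filter-based scintillation counting. Primary duplicates at 25 uM, actives retested in concentration series; loss of signal fitted against DMSO as baseline.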

The target in assay [15] is rat Adrenergic, Alpha 1A Receptor (Adra1A), Adra1a (gene 29412) (UniProt P43140). The assay can be described thus: NVS_GPCR_rAdra1A: NovaScreen (NVS) G Protein-Coupled Receptor Assay for rat Adrenergic, Alpha 1A Receptor (Adra1A) (AID 2283296). In a few lines: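 Rat cortical membranes pretreated with chlorethyl clonidine; competitive radioligand displacement, 1 h. Filter-based scintillation counting. Primary screen in duplicate at 25 uM, actives followed in concentration series.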
Chain of rat Adrenergic, Alpha 1A Receptor (Adra1A), Adra1a (gene 29412) (P43140 whole entry, looked up): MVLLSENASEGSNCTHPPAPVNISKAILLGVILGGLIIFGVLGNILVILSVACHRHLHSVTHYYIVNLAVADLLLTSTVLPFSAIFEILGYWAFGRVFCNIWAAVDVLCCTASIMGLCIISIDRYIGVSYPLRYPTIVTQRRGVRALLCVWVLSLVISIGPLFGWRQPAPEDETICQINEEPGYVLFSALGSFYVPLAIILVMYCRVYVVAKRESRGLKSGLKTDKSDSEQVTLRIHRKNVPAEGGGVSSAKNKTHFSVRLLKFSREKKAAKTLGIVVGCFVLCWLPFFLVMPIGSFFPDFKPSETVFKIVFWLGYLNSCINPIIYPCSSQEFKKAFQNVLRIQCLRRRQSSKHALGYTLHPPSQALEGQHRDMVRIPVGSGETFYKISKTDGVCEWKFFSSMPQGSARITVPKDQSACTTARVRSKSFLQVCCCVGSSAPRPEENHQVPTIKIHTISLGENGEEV

The target in assay [16] is rat Adrenergic Receptor, Alpha 2 (Adra2), Non-selective Binding, Adra2a (gene 25083) (UniProt P22909). In words: NVS_GPCR_rAdra2_NonSelective: NovaScreen (NVS) G Protein-Coupled Receptor Assay for rat Adrenergic Receptor, Alpha 2 (Adra2), Non-selective Binding (AID 2283299). The method, boiled down:
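Rat cortical membranes, radioligand competitive displacement read by filter-based scintillation counting 1.25 hours after dosing. Primary screen in duplicate at 25 uM; actives followed up in concentration series.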

Assay [17] has as its target human Opioid Receptor Mu (Opiate Mu), OPRM1 (gene 4988) (UniProt P35372). The assay can be described thus: NVS_GPCR_hOpiate_mu: NovaScreen (NVS) G Protein-Coupled Receptor Assay for human Opioid Receptor Mu (Opiate Mu) (AID 2283290).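 Further: hits lower bound tracer signal versus DMSO meaning displacement of the ligand.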 In a few lines:
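CHO-derived receptor protein, cell-free; radioligand displacement, filtration + scintillation counting, read at 2.5 h. DMSO = negative control/baseline. Primary: 25 uM single conc, duplicate; secondary: concentration series.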

In assay [18] the target is rat Somatostatin Receptor (SST), Sstr1 (gene 25033) (UniProt P28646). The assay can be described thus: NVS_GPCR_rSST: NovaScreen (NVS) G Protein-Coupled Receptor Assay for rat Somatostatin Receptor (SST) (AID 2283314). In a few lines: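 Rat forebrain membranes; radioligand displacement read by filter-based scintillation counting 1 h after dosing. Primary screen in duplicate at 25 uM. Actives (e.g., 30% inhibition) were rerun as concentration-response to 50 uM max and fitted against DMSO.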

Molecules are shown by their SMILES. Records with an inconclusive call do not appear. Active and inactive are the calls of the source. How the source made its calls: active means hit-call score of the fitted dose curve at least 0.9, where 1 is the maximum; inconclusive means response in the unintended direction; inactive means score below 0.9.

Chain of rat Serotonin, 5-Hydroxytryptamine Receptor (5HT), Non-Selective Binding, Htr1a (gene 24473) (P19327 whole entry, looked up): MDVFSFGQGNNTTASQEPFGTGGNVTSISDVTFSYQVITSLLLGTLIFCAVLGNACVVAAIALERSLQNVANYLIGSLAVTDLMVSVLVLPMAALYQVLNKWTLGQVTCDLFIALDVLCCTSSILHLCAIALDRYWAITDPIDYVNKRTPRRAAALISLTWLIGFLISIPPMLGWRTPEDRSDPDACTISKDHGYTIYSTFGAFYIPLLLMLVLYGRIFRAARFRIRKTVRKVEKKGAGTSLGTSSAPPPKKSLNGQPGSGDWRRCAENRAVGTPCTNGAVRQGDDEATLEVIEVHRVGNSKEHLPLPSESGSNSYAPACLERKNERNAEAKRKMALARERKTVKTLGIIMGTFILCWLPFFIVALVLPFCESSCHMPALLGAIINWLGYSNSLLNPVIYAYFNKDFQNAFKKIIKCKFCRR
Chain of human Opioid Receptor Mu (Opiate Mu), OPRM1 (gene 4988) (P35372 whole entry, looked up): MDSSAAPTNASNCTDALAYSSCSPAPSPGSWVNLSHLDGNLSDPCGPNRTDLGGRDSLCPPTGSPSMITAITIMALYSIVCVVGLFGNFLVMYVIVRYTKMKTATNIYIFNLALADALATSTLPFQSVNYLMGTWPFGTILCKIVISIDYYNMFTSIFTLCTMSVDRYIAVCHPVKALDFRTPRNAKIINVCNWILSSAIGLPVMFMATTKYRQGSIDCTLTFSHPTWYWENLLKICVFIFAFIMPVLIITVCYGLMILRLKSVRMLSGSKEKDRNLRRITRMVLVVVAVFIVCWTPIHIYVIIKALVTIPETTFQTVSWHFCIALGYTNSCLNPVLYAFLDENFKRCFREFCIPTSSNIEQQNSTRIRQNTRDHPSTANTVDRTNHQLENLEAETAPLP
Chain of Adra2b (gene 24174) (P19328 whole entry, looked up): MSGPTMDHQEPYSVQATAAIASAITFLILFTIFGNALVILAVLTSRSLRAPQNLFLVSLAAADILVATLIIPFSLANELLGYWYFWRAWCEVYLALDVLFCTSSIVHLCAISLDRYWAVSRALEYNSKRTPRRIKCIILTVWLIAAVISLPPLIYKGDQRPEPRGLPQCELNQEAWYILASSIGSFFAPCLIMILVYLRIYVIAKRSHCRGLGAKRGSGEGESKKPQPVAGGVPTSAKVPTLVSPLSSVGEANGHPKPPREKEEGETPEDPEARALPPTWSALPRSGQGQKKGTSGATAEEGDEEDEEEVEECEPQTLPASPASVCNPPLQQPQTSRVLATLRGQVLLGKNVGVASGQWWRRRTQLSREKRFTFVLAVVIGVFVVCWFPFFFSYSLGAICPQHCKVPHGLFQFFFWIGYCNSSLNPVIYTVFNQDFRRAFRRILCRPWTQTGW
Chain of rat Neurokinin-1 Receptor (NK1), Tacr1 (gene 24807) (P14600 whole entry, looked up): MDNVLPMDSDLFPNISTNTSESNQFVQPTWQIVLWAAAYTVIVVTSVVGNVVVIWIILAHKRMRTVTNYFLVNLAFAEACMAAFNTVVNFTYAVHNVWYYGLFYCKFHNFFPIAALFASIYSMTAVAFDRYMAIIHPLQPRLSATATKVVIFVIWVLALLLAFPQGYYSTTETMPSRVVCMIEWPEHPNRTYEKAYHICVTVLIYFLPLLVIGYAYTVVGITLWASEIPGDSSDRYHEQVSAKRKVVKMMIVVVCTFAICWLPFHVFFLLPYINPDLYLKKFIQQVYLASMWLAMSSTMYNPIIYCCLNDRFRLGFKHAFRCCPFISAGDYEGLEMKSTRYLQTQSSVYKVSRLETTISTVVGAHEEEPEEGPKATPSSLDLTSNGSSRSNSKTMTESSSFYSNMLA
Chain of rat Opioid Receptor, Non-selective Sodium (Na+) Binding, Oprm1 (gene 25601) (P33535 whole entry, looked up): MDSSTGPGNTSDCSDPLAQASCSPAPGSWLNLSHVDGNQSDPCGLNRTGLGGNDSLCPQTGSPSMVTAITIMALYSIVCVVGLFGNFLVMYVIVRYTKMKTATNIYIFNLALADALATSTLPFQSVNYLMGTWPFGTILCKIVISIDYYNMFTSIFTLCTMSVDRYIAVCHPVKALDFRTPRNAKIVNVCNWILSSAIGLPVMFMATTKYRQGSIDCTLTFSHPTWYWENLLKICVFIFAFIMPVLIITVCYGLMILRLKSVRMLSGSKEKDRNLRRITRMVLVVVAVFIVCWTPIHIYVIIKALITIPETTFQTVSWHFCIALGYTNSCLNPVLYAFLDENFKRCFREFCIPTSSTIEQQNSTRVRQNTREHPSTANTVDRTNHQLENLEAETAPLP
Chain of rat Adrenergic Receptor, Beta (Adrb), Non-selective Binding, Adrb1 (gene 24925) (P18090 whole entry, looked up): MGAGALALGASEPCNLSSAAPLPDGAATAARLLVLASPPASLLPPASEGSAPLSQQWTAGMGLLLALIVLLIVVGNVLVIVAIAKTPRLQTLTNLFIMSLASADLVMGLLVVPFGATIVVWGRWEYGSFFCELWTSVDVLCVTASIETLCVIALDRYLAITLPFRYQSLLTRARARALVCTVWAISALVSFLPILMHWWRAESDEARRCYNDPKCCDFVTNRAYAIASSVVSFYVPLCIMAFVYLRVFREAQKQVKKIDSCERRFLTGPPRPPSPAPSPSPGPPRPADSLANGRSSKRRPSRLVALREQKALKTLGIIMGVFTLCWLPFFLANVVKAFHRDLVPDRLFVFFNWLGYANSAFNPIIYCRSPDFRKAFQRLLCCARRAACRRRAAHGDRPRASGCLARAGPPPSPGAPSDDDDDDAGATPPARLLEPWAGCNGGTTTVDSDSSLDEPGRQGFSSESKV
Chain of rat Adrenergic, Alpha 1, Non-selective Receptor (Adra1), Adra1a (gene 29412) (P43140 whole entry, looked up): as the sequence (P43140 whole entry, looked up) above
Chain of rat Gamma-Aminobutyric Acid Type B Receptor (GABBR), Gabbr1 (gene 81657) (Q9Z0U4 whole entry, looked up): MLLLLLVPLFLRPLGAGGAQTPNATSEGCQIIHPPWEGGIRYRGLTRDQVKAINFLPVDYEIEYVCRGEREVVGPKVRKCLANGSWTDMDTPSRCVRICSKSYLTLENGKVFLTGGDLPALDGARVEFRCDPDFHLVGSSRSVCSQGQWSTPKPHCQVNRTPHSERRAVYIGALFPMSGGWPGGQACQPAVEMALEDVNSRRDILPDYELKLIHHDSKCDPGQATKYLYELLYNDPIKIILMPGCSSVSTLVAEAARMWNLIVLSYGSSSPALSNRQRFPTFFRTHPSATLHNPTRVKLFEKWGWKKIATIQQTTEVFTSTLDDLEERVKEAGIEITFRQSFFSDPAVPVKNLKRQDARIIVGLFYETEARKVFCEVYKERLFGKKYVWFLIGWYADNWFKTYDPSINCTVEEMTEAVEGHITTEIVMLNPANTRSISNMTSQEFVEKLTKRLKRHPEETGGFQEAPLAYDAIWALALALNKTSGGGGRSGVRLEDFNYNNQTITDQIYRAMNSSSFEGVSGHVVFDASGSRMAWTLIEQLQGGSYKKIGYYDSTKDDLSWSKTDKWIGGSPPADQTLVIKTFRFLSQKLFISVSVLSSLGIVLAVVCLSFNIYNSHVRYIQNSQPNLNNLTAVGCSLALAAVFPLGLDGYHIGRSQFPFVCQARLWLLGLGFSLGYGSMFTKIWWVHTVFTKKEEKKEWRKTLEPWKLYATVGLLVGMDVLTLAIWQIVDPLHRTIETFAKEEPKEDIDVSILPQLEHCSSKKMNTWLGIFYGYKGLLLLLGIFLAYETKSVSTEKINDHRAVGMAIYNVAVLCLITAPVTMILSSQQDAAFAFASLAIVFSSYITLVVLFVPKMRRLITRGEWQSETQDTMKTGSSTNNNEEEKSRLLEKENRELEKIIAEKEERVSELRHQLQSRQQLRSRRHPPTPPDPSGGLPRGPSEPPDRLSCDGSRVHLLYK

Take `Cc1oc(-c2ccccc2)nc1CCOc1cccc2c1ccn2CCC(=O)O`: in assay [1], the AC50 was 15.9 µM (active).
`CNCc1cc(F)ccc1Oc1ccc(Cl)c(Cl)c1`: the results for the concentration at half-maximal activity (AC50) in assay [2], in assay [4] and in assay [5] were 12.2 µM (active), 8.41 µM (active) and 25 µM (active), respectively. In addition, the molecule was classed as inactive in [3].
As for `CC(C)c1ccc(C(=O)N=C(N)N)cc1S(C)(=O)=O`, the molecule was classed as inactive in assay [2].
For `COc1ccc(S(=O)(=O)N2C(=O)[C@@](c3ccccc3OC)(N3C[C@H](O)C[C@H]3C(=O)N(C)C)c3cc(Cl)ccc32)c(OC)c1`, the AC50 is 12.3 µM (active) in [6], 25 µM (active) in [7] and 11.3 µM (active) in assay [9]. Also, the outcome in assay [8] was inactive.
For the molecule `COc1cc(S(=O)(=O)O)c(C)cc1N=Nc1c(O)ccc2cc(S(=O)(=O)O)ccc12`, the results for the AC50 in assay [10] and in [9] were 41.9 µM (active) and 25 µM (active), respectively. In addition, in [11], the molecule was called inactive.
Regarding `NC(=O)Cn1c(=O)cc(CCN2CCN(c3nccc4sccc34)CC2)c2ccc(F)cc21`, the AC50 in assay [12] was 0.00974 µM (active); in assay [13], 0.0868 µM (active); in [14], 0.0315 µM (active); in assay [15], 0.258 µM (active); in assay [11] it was 0.595 µM (active); in [16], 0.167 µM (active). The AC50 in assay [4] was 0.131 µM (active); in assay [5], 1.38 µM (active).
For `Nc1ccc(S(=O)(=O)c2ccc(N)cc2)cc1`, the molecule was classed as inactive in assay [5].
For the molecule `CC1=C(/C=C/C(C)=C/C=C/C(C)=C/CO)C(C)(C)CCC1`, the result in assay [17] and in [14] was inactive.
As for `Nc1nc(N)c2nc(CNc3ccc(C(=O)N[C@@H](CCC(=O)O)C(=O)O)cc3)cnc2n1`, in assay [17], the AC50 was 5.21 µM (active).
The same measure, in the same setting: next, `Oc1ccc2ccccc2c1N=Nc1ccccc1`: 37.4 µM (active).
With `Cc1nc(-c2ccc3c(c2)CCN(CCC2CCC(NC(=O)/C=C/c4ccc(F)cc4)CC2)CC3)no1` (configuration not stated), in assay [2], the molecule was called inactive.
With `COc1ccc2c(c1)c(CC(=O)O)c(C)n2C(=O)c1ccc(Cl)cc1`, the result in assay [1] was inactive.
On to `Nc1ccccc1N`, for which, in [9], the molecule was called inactive.
Take `CCCCc1ccc2c(n1)[C@@H](c1ccc(OC)cc1C[C@H](C)C(=O)O)[C@H](C(=O)O)[C@H]2c1ccc2c(c1)OCO2`: the AC50 in [7] was 20 µM (active).
Consider `CN1CCN(Cc2cc(-c3ccc4[nH]c(=O)oc4c3)co2)[C@@H](c2ccc(F)cc2)C1`, for which the molecule was classed as inactive in [6] and in [5]. The concentration at half-maximal activity (AC50) in assay [12] is 0.25 µM (active); in assay [13], 8.23 µM (active); in [17] it was 22 µM (active); in assay [14], 0.0493 µM (active); in [15], 10.3 µM (active); in assay [11], 22 µM (active). Moreover, the figures for the AC50 in [4] and in [9] were 15.8 µM (active) and 22 µM (active), respectively.
Consider `CC(C)(C)c1cc(O)c(C(C)(C)C)cc1O`, for which the half-maximal activity concentration (AC50) in assay [18] was 3.63 µM (active).
As to `CCOC(=O)C(C)(C)Oc1ccc(Cl)cc1`, the molecule was classed as inactive in assay [9].

For orientation: AC50 means the midpoint of the concentration-response curve, whichever way the signal moves.

(Values after PubChem BioAssay (EPA / NIEHS).)
